Only some compounds are listed: those with a hit (about 18% of all), similar ones and a draw of the others.
TDP1 inh – inhibitors of human tyrosyl-DNA phosphodiesterase TDP1; AID 485290; Potency, µM (top dose mostly 130 µM), for the others: at the top dose activity change, negative = inhibition, usual class: inhibitors; Q9NUW8; hit rate 0.28% among 350,000; recombinant TDP1, AlphaScreen DNA substrate cleavage; further: potency means the concentration at half of the fitted maximal effect; nearly all actives have a fitted effect of over 40% in size
Target sequence (Q9NUW8 whole entry, looked up): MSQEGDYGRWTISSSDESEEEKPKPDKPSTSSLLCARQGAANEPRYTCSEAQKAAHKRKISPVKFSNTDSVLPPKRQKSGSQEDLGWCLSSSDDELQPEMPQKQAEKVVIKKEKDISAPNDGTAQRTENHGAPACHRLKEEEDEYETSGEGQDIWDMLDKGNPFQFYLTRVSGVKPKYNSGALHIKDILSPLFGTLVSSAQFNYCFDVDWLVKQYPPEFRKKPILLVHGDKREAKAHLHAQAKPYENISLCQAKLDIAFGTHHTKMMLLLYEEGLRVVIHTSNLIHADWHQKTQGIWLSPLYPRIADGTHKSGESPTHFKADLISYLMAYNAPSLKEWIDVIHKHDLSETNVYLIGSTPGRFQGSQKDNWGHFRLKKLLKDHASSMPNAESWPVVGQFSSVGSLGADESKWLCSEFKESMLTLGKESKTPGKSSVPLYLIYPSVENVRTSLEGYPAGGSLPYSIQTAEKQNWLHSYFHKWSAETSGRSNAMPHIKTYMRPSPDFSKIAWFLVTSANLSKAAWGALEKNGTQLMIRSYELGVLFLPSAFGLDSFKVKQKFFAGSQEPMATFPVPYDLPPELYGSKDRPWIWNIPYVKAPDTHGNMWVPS
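Compounds were preincubated with Tdp1 (1 nM final) for 15 min at room temperature before substrate (15 nM final) started a 5 min reaction; beads (10 ug/ml final) were then added for 10 min before AlphaScreen detection.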
CtBP-E1A blk – blocks the CtBP interaction with E1A. AlphaScreen GST-E1A/His-CtBP binding, 1536-well; active compounds read low. activity change, % (no concentration beside the values). hit rate 0.49% among 340,000; in the data active means activity change below about -65%; inconclusive means mostly about -30% to -63%
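Protein mix (5X: 125 nM each GST-E1A, His-CtBP) was incubated with pinned compound 2 h at 37 deg C in dark, in 50 mM Tris pH 8.0 buffer with 300 mM NaCl. Glutathione donor and nickel acceptor beads followed; AlphaScreen signal read after 1 h.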
DT40 TDP1 no CPT – qHTS for Inhibitors of human tyrosyl-DNA phosphodiesterase 1 (TDP1): qHTS in cells in absence of CPT | DT40 Tdp1-/- hTDP1 cells, no CPT, ATP luminescence, 48 h | hit rate 15% among 420,000 | AID 686978, 2013 | Potency, µM (highest dose often 46.2 µM), for inactives: at the highest dose activity change, negative = growth inhibition, actives largely listed as inhibitors; further: potency means the concentration at half of the fitted maximal effect; nearly all actives have a fitted effect of over 55% in size
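Seeded 400 DT40-hTDP1 cells/well (vehicle DMSO, no 20 nM CPT); pinned compounds; ≥48 hr at 37 °C; CellTiter-Glo luminescence as viability measure.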
IL-1B inflam inh – inhibitors of inflammasome signaling (IL-1 beta secretion); THP-1 LPS/ATP IL-1B secretion, AlphaLISA, 16 h; active compounds read low; activity change, % at 57.5 µM; hit rate 4.7% among 360,000; AID 743279; in the data active means activity change below about -50%; inconclusive means mostly about -30% to -49%
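THP-1 cells pretreated 1 hr with compounds (up to 57.5 uM final), then stimulated with LPS (250 ng/mL final) plus ATP (1.25 mM final); secreted IL-1B measured by AlphaLISA after 16 hr, decreased signal indicating inhibition.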
DT40 TDP1 CPT – growth inhibition of DT40 Tdp1-/-;hTDP1 cells with camptothecin (screen for TDP1 inhibitors). chicken DT40 Tdp1-/-;hTDP1 cells + 20 nM CPT, ATP luminescence, 48 h. Potency, µM (series often up to 46.2 µM), for inactives: top-dose activity change, negative = growth inhibition, hits mostly inhibitors. AID 686979. hit rate 12% among 420,000; further: potency means the concentration at half of the fitted maximal effect; nearly all actives have a fitted effect of over 55% in size
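Cell growth measured by CellTiter-Glo luminescence after a minimum 48 h, 37 C compound exposure with 20 nM CPT in Tdp1-knockout DT40 cells stably expressing hTDP1, seeded 400/well; qHTS titration format.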
Six1-Eya2 blk – blocks human Six1 binding to Eya2. Q15475+O00167. AlphaScreen GST-Six1/His-Eya2 binding, biochemical; active compounds read low. activity change, % (concentration not given with the values). hit rate 0.56% among 360,000. AID 651725; in the data active means activity change below about -65%; inconclusive means mostly about -30% to -63%
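Six1/Eya2 binding was read as AlphaScreen signal after compounds were pinned into GST-Six1 plus His-tagged Eya2 (5X stock 250/500 nM) in pH 8.0 Tris/NaCl/TCEP buffer, beads added, then incubated 1 h, 37 C, dark.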
Numbers without * were called inactive; u = inconclusive; x = no result given; ! = a repeat was not active; [ ] = remark or other dose. Unless noted, the call rests on the fitted dose curve; in most records, active means well fitted curve in the direction sought with a large enough effect; inconclusive means small, poorly fitted or top-dose-only effect, or another doubt; inactive means no such curve, though single readings can be large; an effect the other way counts as inactive or inconclusive. On the % scale 0 is the no-effect control and ±100 the full control effect.

SMILES	TDP1 inh	CtBP-E1A blk	DT40 TDP1 no CPT	IL-1B inflam inh	DT40 TDP1 CPT	Six1-Eya2 blk
C[C@@H](C(=O)OCC(=O)Nc1cc(S(=O)(=O)N2CCOCC2)ccc1Cl)N1C(=O)C2CCCCC2C1=O (some centres undefined)	0%	7	-12%	7	-9%	-1
Cc1ccc(C(=O)N2CCCC(C(F)(F)F)C2)cc1S(=O)(=O)N1CCOCC1 (centres undefined)	0%	12	-20%	9	-2%	-1
COC(=O)c1c(NC(=O)CCC(=O)O)sc(Cc2ccccc2)c1C	1%	7	-1%	21	-26%	-1
COc1ccc(NS(=O)(=O)c2ccc(O)c(C(=O)OCC(=O)Nc3ccc4c(c3)OCCO4)c2)cc1	4%	2	1%	28	2%	-7
CCC(=O)c1ccc(OCC(=O)Nc2cccc(S(=O)(=O)N3CCCCCC3)c2)cc1	-10%	1	5.2µM*	4	7.3µM*	-6
CCOc1ccc(N2CC(c3nc4ccccc4n3Cc3cccc(C)c3)CC2=O)cc1 (centres undefined)	7%	x	u	x	u	x
Cc1ccc(N2CC(C(=O)NCCS(=O)(=O)N3CCN(c4ccccc4F)CC3)CC2=O)cc1 (centres undefined)	-3%	2	u	-4	15µM*!	1
CN(NC(=O)Nc1ccc(Cl)cc1)c1ncc(C(F)(F)F)cc1Cl	x	12	u	-4	u	2
COc1ccccc1NC(CC(=O)c1ccccc1)C(=O)OCC(=O)c1ccc(C)c(C)c1 (centres undefined)	3%	-2	16µM*	5	10µM*	-26
COc1ccc(CCNC(=O)c2ccc3c(c2)N(Cc2ccccc2Cl)C(=O)c2ccccc2S3)cc1OC	5%	x	7.3µM*	x	6.5µM*	x
CN(C)c1ccc(CNc2ncn[nH]2)cc1	10%	-1	2%	-11	0%	4
COc1ccc(N2C(=O)C(CC(=O)Nc3ccccc3)N(CCC3=CCCCC3)C2=O)cc1 (centres undefined)	4%	x	18µM*	x	21µM*	x
COc1ccc2nc(NC(=O)Nc3cccc4ccccc34)sc2c1	2%	x	18µM*	9	u	-10
O=C(c1ccccc1)c1ccc(Cn2cc(CCCO)nn2)cc1	x	3	5.8µM*	39	8.2µM*	-11
CC(=O)Nc1ccc(S(=O)(=O)N2CCN(S(=O)(=O)c3ccc4c(c3)OCCO4)CC2)cc1	1%	x	x	x	x	x
CCOc1ccc2nc(NC(=O)c3cccnc3)sc2c1	4%	4	-12%	-7	-22%	0
CC1=NN(C(=O)c2ccc(Br)cc2)C(O)(C(F)(F)OC(F)(F)F)C1 (centres undefined)	1%	-2	u	-55*	u	5
CC(C)C[C@@H](C(=O)NC1CCN(Cc2ccccc2)CC1)N1C(=O)N2CCc3c([nH]c4ccccc34)[C@@]2(C)C1=O	x	-26	21µM*	-25	12µM*	u
CN(Cc1ccccc1O)CC1CCCN(CCc2ccc(Cl)cc2)C1 (centres undefined)	x	x	u	-14	u	3
CCCCC1(C2CCCC2)NC(=O)NC1=O (centres undefined)	x	9	-18%	6	-8%	10
O=C(NCc1ccccc1)NC1CC2CCC(C1)N2Cc1ccco1 (centres undefined)	4%	4	-20%	3	10%	2
COc1ccc(CCNc2oc(COc3ccc(Cl)cc3)nc2C#N)cc1OC	6%	x	12µM*	x	13µM*	x
CC(C)(C)NC(=O)COC(=O)c1ccc(S(=O)(=O)N2CCCCCC2)cc1	2%	3	-2%	36	-6%	2
CCCCc1c(C)nc2ccc(OC)cc2c1SCCC(=O)O	-10%	0	-17%	51	5%	-4
CCOC(=O)C1=C(CSc2nc(-c3ccccc3)ccc2C#N)OC(N)=C(C#N)C1c1ccccc1 (centres undefined)	6%	-2	2.9µM*	0	3.7µM*	-13
SMILES	TDP1 inh	CtBP-E1A blk	DT40 TDP1 no CPT	IL-1B inflam inh	DT40 TDP1 CPT	Six1-Eya2 blk
CCOC(=O)N1CCN(CC(O)COCc2ccc(OC)c(OC)c2)CC1 (centres undefined)	5%	1	-4%	1	-15%	-2
CCCc1nc2ccc(Cl)cn2c1Cc1ccccc1	x	-9	4.1µM*	21	6.5µM*	3
COCCOc1nc2c(c(=O)n(C)c(=O)n2C)n1Cc1cccc(OC)c1	2%	10	7.3µM*	-17	8.2µM*	-5
Cc1cc(CSc2ccccc2)ccc1NC(=O)c1ccc(C)c([N+](=O)[O-])c1	3%	x	18µM*	53	-14%	1
Cn1c(-c2ccccc2)cnc1NCc1cc(Cl)ccc1O	x	-22	-15%	-55*	-6%	u
CCOC(=O)c1ccc(N2CCN(c3cc(Cl)ccc3C)CC2)c(NC(=O)Nc2ccc(OCC)cc2)c1	8%	x	13µM*	x	u	x
Cc1ccc(Cl)cc1N1CCN(C(=O)COc2cc(=O)n(C)c3ccccc23)CC1	6%	x	23µM*	x	u	x
O=C(Nc1cccc(C(F)(F)F)c1)Oc1ccc(Cl)c2cccnc12	8%	-96*	18µM*	-102*	23µM*	-70*
CCCCOC(=O)c1ccc(NC(=O)Nc2ccc(OC)c(OC)c2)cc1	5%	-8	u	-13	u	-13
CCN(c1cccc(C)c1)S(=O)(=O)c1ccc2c(c1)CCCN2C(C)=O	0%	3	u	-19	-28%	2
Cc1ccc(CNC(=O)COC(=O)c2cnccn2)cc1	2%	1	-10%	3	-8%	1
Cc1cccc(OCCSc2nc3ccc(NC(=O)c4cccs4)cc3s2)c1	3%	x	12µM*	x	16µM*	x

Bioassay records: PubChem, National Center for Advancing Translational Sciences (NCATS)
